In PubChem BioAssay (NCI):
About 79,000 compounds went through this panel and 15% of them were active in at least one assay; those are over-represented in the sample as a whole. Calls of active or inactive are those of the source. Cut-off read from the data, not from the text of the source: active = growth inhibition above about 70%; inactive = the rest.

Legend:
[1] = NCI Yeast Anticancer Drug Screen. Data for the rad50 strain (AID 155);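 note: 0% = growth of vehicle-only cultures of the same strain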; settings: S. cerevisiae rad50 strain growth inhibition; at 50.0 µM; hits give high values
How it was run: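 Cells are treated with compound, grown, and their growth is then scored against vehicle-only cultures of the same repair-deficient yeast strain.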

[2] = NCI Yeast Anticancer Drug Screen. Data for the mec2-1 strain (AID 157); settings: S. cerevisiae mec2-1 strain, at 50.0 µM, hits give high values
How it was run: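 Cells of the genetically defined mec2-1 yeast strain are incubated with test compound. Inhibition of growth is calculated against vehicle-treated controls.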

[3] = NCI Yeast Anticancer Drug Screen. Data for the sgs1 mgt1 strain (AID 161);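 note: 0% = growth of cultures given vehicle only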; settings: S. cerevisiae sgs1 mgt1 strain, at 50.0 µM, hits give high values
How it was run: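 Read-out: growth inhibition vs vehicle controls. Cells: mutant yeast strain deficient in DNA damage repair.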

[4] = NCI Yeast Anticancer Drug Screen. Data for the cln2 rad14 strain (AID 165);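 note: 0% = growth equal to vehicle treated cultures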; settings: S. cerevisiae cln2 rad14 strain, at 50.0 µM, hits give high values
How it was run: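 The screen exposed genetically defined yeast (cln2 rad14) to test compounds and scored growth inhibition relative to vehicle-treated controls.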

[5] = NCI Yeast Anticancer Drug Screen. Data for the bub3 strain (AID 167); settings: S. cerevisiae bub3 mutant strain, at 50.0 µM, hits give high values
How it was run: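 Part of a panel of yeast mutants defective in DNA damage repair or cell cycle regulation. Each strain is grown with compound, and inhibition is calculated relative to solvent-treated cultures.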

[6] = NCI Yeast Anticancer Drug Screen. Data for the mlh1 rad18 strain (AID 175); settings: S. cerevisiae mlh1 rad18 strain growth inhibition; at 50.0 µM; hits give high values
How it was run: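 Compound-treated yeast growth, normalised to vehicle controls. Strain bears defined DNA repair mutations.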

Measured: growth inhibition

CCOc1nc(=O)n(CC(=O)c2ccc(Cl)s2)cc1F
inactive: [1] 4.55% | [2] 17.4% | [3] -0.8% | [4] -7.8% | [5] 21.6% | [6] 19.6%

Cc1ccc(NC(=O)Nc2ccc(Cl)cc2)c(C)c1
inactive: [1] -12.8% | [2] -6% | [3] 1.65% | [4] -28.6% | [5] 5.6% | [6] -0.65%

OCCN1OCCCC1c1ccccc1 (stereo unspecified)
inactive: [1] -0.75% | [2] -14.3% | [3] 1.2% | [4] -28.1% | [5] -31.2% | [6] 0.1%

CCOC(OCC)C(C)(C)OC=O
inactive: [1] -9.2% | [2] -20.8% | [3] -7.7% | [4] 24.2% | [5] 10.6% | [6] 6.6%

COc1ccc(CCCN2c3ccccc3Sc3ccccc32)cc1
inactive: [1] -6.1% | [2] -3.35% | [3] -21.2% | [4] -23.9% | [5] -19.9% | [6] -5.7%

COc1ccc2c(c1)CCC1=C2CCC2=CC(=O)CC[C@@]21C
inactive: [1] 5.4% | [2] 16.6% | [3] 4.4% | [4] 2.5% | [5] 38% | [6] -12.1%

Oc1ccc2ccccc2c1/C=N\Sc1ccc(Cl)cc1
inactive: [1] 49% | [2] 34.7% | [3] 64.1% | [4] 28.8% | [5] 32.2% | [6] 49%

O=[N+]([O-])c1ccc(S(=O)(=O)N/N=C/c2cccc([N+](=O)[O-])c2)cc1
inactive: [1] -8.15% | [2] -13.2% | [3] 1.1% | [4] -15% | [5] 0.35% | [6] -12.1%

O=C(O)c1cccc(O)c1C(=O)O
inactive: [1] 29.2% | [2] -3.4% | [3] 21.9% | [4] 21.2% | [5] 0.75% | [6] 33.9%

O=C1C2C3CC(C4C5C=CC(C5)C34)C2C2C3CC(C12)C1C2C=CC(C2)C31 (stereo unspecified)
inactive: [1] -19.1% | [2] -15.9% | [3] -24% | [4] 17.8% | [5] -9.15% | [6] -24.4%

O=C(/C=C/c1ccc(OCCCCCCCCCCOc2ccc(/C=C/C(=O)c3ccc(Cl)cc3)cc2)cc1)c1ccc(Cl)cc1
inactive: [1] 5.3% | [2] -1.45% | [3] -15.3% | [4] 16.1% | [5] 22.5% | [6] 15.6%

O=C1C=CC2(CC=CCC2)CC1 (stereo unspecified)
inactive: [1] 5.25% | [2] -8.4% | [3] -1.6% | [4] -23.4% | [5] -11.8% | [6] 0.55%

O=C(O)CCC(=O)NNc1nc2ccccc2s1
inactive: [1] 22.1% | [2] 2% | [3] 29.1% | [4] 19.8% | [5] -13.2% | [6] 44.4%

CC(=O)Oc1nc2ccccc2n1C(C)=O
inactive: [1] 15.3% | [2] 20.9% | [3] 20.6% | [4] -5.1% | [5] 39.5% | [6] 5.55%

OC(C1=NNC(C(O)c2ccccc2)=NN1)c1ccccc1 (stereo unspecified)
inactive: [1] -29% | [2] 4.7% | [3] 22% | [4] -20.4% | [5] -2.45% | [6] 5.8%

CCOCC(=O)N[C@H]1CCc2cc(OC)c(OC)c(OC)c2-c2ccc(OC)c(=O)cc21
inactive: [1] 9.45% | [2] -32.8% | [3] 22.4% | [4] -2.6% | [5] 9.35% | [6] 4%

Cc1cc(Cl)nc2ccc(Cc3ccc(Cl)cc3)cc12
inactive: [1] 16.7% | [2] -2.65% | [3] -5.2% | [4] 11.9% | [5] 11.1% | [6] -10.1%

Cc1cc2c(=O)c(C(=O)O)c[nH]c2cc1-n1cccc1
inactive: [1] 41.8% | [2] 23.6% | [3] 45% | [4] 15.7% | [5] 36.3% | [6] 33.2%

CCOC(=O)c1ccc(N)cc1
inactive: [1] 19.2% | [2] 20.1% | [3] -3.1% | [4] -9.55% | [5] -18.6% | [6] -1.8%

O=C1C2=Cc3ccccc3OC2(O)Oc2ccc(O)cc21 (stereo unspecified)
inactive: [1] 8.5% | [2] 6.75% | [3] -6.05% | [4] -2% | [5] -38.6% | [6] -33.5%

C1CCCCC/C2=C(\CCCC1)CSCCCS2
inactive: [1] -25.8% | [2] -19.9% | [3] -16.1% | [4] -14.6% | [5] 0.55% | [6] -36.5%

CCCCCCCC(=O)NC(O)C(Cl)(Cl)C(C)Cl (stereo unspecified)
inactive: [1] 31.1% | [2] -6.35% | [3] 3.35% | [4] -21.4% | [5] -1.55% | [6] 9.35%

CCOC(=O)NN(C(=O)OCC)C(C(=O)c1ccccc1)N(NC(=O)OCC)C(=O)OCC
inactive: [1] 27.6% | [2] 9.9% | [3] 16.9% | [4] 46.4% | [5] 20.9% | [6] 22.4%

COc1ccc(-c2nnc3cc(C)n4nnnc4n23)cc1OC
inactive: [1] 5.3% | [2] 5.55% | [3] 13.7% | [4] 9.1% | [5] 11.6% | [6] 16.2%

O=C1c2ccccc2C(=Cc2cccnc2)c2ccccc21
inactive: [1] 35.3% | [2] 31.9% | [3] 30.1% | [4] 20.2% | [5] 55.1% | [6] 40.7%

CCOC(=O)NCc1ccccc1
inactive: [1] 19% | [2] 8.7% | [3] 10.3% | [4] 2.6% | [5] -6.35% | [6] 20.1%

COC(=O)C12CCC(C(=O)OC)(CC1)n1c(=O)n(-c3ccccc3)c(=O)n12
inactive: [1] -4.8% | [2] -5.15% | [3] -7.7% | [4] -16.8% | [5] -1.85% | [6] -7.15%

COC(=O)c1c2c(cc3c1CC1(C3)Cc3cc4c(c(C(C)=O)c3C1)CCC4)C=CC2 (stereo unspecified)
inactive: [1] 0.15% | [2] -12.3% | [3] -26.1% | [4] 1.35% | [5] -5.75% | [6] -22.6%

CCN(CC)CCCNc1cc(OC)c(Cl)c2cccnc12
inactive: [1] 22.2% | [2] 9.1% | [3] 38% | [4] 35.9% | [5] -19.8% | [6] 28.7%

COC(=O)Nc1ccc(C)cc1[N+](=O)[O-]
inactive: [1] 5.5% | [2] -8.75% | [3] -13.4% | [4] -50.4% | [5] 6.4% | [6] -0.6%

O=C(Nc1ccccc1)O/N=C(/c1ccccc1)c1cccnc1
inactive: [1] 15.2% | [2] -5.1% | [3] 13.2% | [4] -3.3% | [5] 15.2% | [6] 6.3%

N#CCCn1nc(SC2CCCCC2)c(=O)[nH]c1=O
inactive: [1] -4.05% | [2] 1.95% | [3] 2.45% | [4] 32.3% | [5] 4.75% | [6] 4.3%

COc1ccc(/C=N/NC(=O)c2ccccc2OC)cc1
inactive: [1] 1.85% | [2] 19.6% | [3] 29.9% | [4] -11.5% | [5] -10.8% | [6] 36.1%

NC(=O)c1ccc[n+](CCCCCCCCCCC(=O)[O-])c1
inactive: [1] -7% | [2] 7.05% | [3] 0.8% | [4] -15% | [5] 4.75% | [6] 1.95%

O=C(O)CNC(=O)C(Cc1ccccc1)NC(=O)CNC(=O)C(CSC(c1ccccc1)c1ccccc1)NC(=O)C(CSC(c1ccccc1)(c1ccccc1)c1ccccc1)NC(=O)OCc1ccccc1 (stereo unspecified)
inactive: [1] -0.75% | [2] 27% | [3] 23.4% | [4] -17.2% | [5] -9.55% | [6] 44.1%

CN(C)CCNS(=O)(=O)N(C)C
inactive: [1] -25.1% | [2] -25.1% | [3] -24.4% | [4] 7.45% | [5] -51.8% | [6] 8.45%
